FBPA coupling cs – qHTS Assay for Inhibitors of Fructose-1,6-bisphosphate Aldolase from Giardia Lamblia: Coupling assay counterscreen; coupling enzyme system counterscreen, AmpLite Red fluorescence; activity change, negative = inhibition, % at 58.2 µM, hits read low; 290,000 tested, 0.67% active; AID 2472, 2010; in the data active means activity change below about -30%
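Counterscreen of the coupled detection system alone, without aldolase: glyceraldehyde-3-phosphate coupling enzymes plus AmpLite Red readout. Compounds at 57.5 uM final, 10 min RT preincubation, 20 min RT reaction, fluorescence 525/598 nm.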
Giardia kill – Small Molecules that selectively kill Giardia lamblia: qHTS; Giardia lamblia trophozoite viability; activity change, % at 7.66 µM, hits read low; 340,000 tested, 0.15% active; in the data active means activity change below about -80%; inconclusive means between about -30% and that limit;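 further: parasites exposed to compound for two days anaerobically before the ATP read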
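Giardia lamblia trophozoites (100 cells/well) were incubated with compounds for 48 h at 37 deg C under anaerobic conditions. Viability was read as ATP content by one-step luminescence after 15-30 min at room temperature.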
Sfp inh – qHTS Assay for Inhibitors of Bacillus subtilis Sfp phosphopantetheinyl transferase (PPTase); 4'-phosphopantetheinyl transferase ffp (Bacillus subtilis), Q9F4F7; Biochemical Sfp PPTase activity, qHTS; Potency, µM, most hits filed as inhibitors; 310,000 tested, 3.5% active;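 further: the enzyme is Sfp with the accession as filed and its product quenches rhodamine fluorescence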
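Compounds were incubated with enzyme (final 15 nM) for 15 min at room temperature before substrate addition started the reaction. Fluorescence at 525 nm excitation, 598 nm emission was recorded immediately and after 30 minutes.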
ELG1 DNA repair – qHTS screen for small molecules that inhibit ELG1-dependent DNA repair in human embryonic kidney (HEK293T) cells expressing luciferase-tagged ELG1; HEK293T ELG1-luciferase reporter, luminescence, 16 h; DNA damage induced by 5-fluorouridine; Potency, µM (highest dose often 46.1 µM), most hits filed as inhibitors; 330,000 tested, 2.3% active; further: nearly all actives have a fitted effect of over 55% in size
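HEK293T cells expressing luciferase-tagged ELG1 (2,000/well) received 5-Fluorouridine plus compound or DMSO for 16 hr at 37 °C. Luciferase was read by ONE-Glo luminescence after 30 min at room temperature.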
Each line names hits and unclear results; the compound was inactive in the other large screens. The list is not random: actives were taken first. Their share in the collection is about 5.5%. Unless noted, the call rests on the fitted dose curve; in most records, active means well fitted curve in the direction sought with a large enough effect; inconclusive means small, poorly fitted or top-dose-only effect, or another doubt; inactive means no such curve, though single readings can be large; an effect the other way counts as inactive or inconclusive.

COc1cc(OC)cc(C(=O)NCc2n[nH]c(=S)n2-c2ccccc2)c1	Sfp inh 89µM
COc1ccccc1C1Nc2cccc3cccc(c23)N1	Sfp inh 56µM
COCCCNC(=S)NNC(=S)Nc1ccc(OC)cc1	Sfp inh 50µM
CCC(C)Sc1ccc([C@H]2N[C@@](C)(C(=O)OC)[C@H]3C(=O)N(CC)C(=O)[C@@H]23)cc1OC (stereo not given in full)	none (no result: FBPA coupling cs, Sfp inh)
O=C1/C(=C\c2ccc(O)cc2)SC(=S)N1c1cccnc1	none
CCOc1ccc(S(=O)(=O)Nc2cc(S(=O)(=O)N3CCOCC3)ccc2OC)cc1	none (no result: FBPA coupling cs, Sfp inh)
N=c1c2c(n(Cc3ccc(Cl)cc3)c3c1CCC3)CCC2	ELG1 DNA repair 2.91µM
CN(C)S(=O)(=O)c1ccc(C(=O)Nc2nc(-c3cccs3)cs2)cc1	ELG1 DNA repair 12µM
Oc1ccccc1N1CCN(c2ncnc3scc(-c4ccccc4)c23)CC1	ELG1 DNA repair 18µM
COc1ccc(S(=O)(=O)N2CCCCC2)cc1NC(=O)Cc1ccc(Br)cc1	none (no result: FBPA coupling cs, Sfp inh, ELG1 DNA repair)
COc1cccc(NC(=O)CSc2ncnc3c2oc2ccccc23)c1	Sfp inh 70.8µM
CC1CCCCC1NC(=O)CNC(=O)c1cccs1 (stereo not given)	none (no result: FBPA coupling cs, Sfp inh)
O=C(c1ccc(-c2nc3ccccc3s2)s1)N1CCOCC1	Giardia kill -83.9, ELG1 DNA repair inconclusive
C/C(=N\Nc1nc(C)cc(C)n1)c1ccc(C)o1	none
Cc1ccc(-c2nn(-c3ccccc3)cc2C=C2C(=O)CC(C)(C)CC2=O)cc1	Sfp inh 25µM
CCOc1ccc(NCc2cc3cc(OC)ccc3[nH]c2=O)cc1	ELG1 DNA repair inconclusive
N#CC1=C(SCc2ccccc2)NC(=O)CC1c1ccco1 (stereo not given)	Sfp inh 45µM
O=C(Cn1nc(C(=O)O)c2ccccc2c1=O)Nc1ccccc1C(F)(F)F	none
COc1cc(/C=C2\SC(c3ccc(C)cc3)=NC2=O)cc(OC)c1O	Sfp inh 11µM
COC(=O)c1scc(S(=O)(=O)C(C)C)c1N/N=C(\C#N)C(=O)c1ccc(Cl)cc1	ELG1 DNA repair 13µM
CC(C)(C)C(=O)NCC12C=CC(O1)C1C(=O)N(c3ccccc3)C(=O)C12 (stereo not given)	none
Oc1cccc(Nc2ccccc2)c1	none (no result: FBPA coupling cs, Sfp inh)
Cc1c(C)c2c(c(C)c1OC(=O)CCC(=O)O)CC[C@@](C)(CCC[C@H](C)CCC[C@H](C)CCCC(C)C)O2	none (no result: FBPA coupling cs, Giardia kill, ELG1 DNA repair)
Cc1cccn2c(=O)c3cc(C#N)c(=NC(=O)c4cccs4)n(CCCOC(C)C)c3nc12	none
COc1ccc(OC)c(NC(=O)CN2CCC(C(=O)c3ccc(C)cc3)CC2)c1	ELG1 DNA repair 21µM
O=C(CN1C(=O)c2ccccc2C1=O)Oc1ccc(F)cc1	none (no result: Giardia kill)
CC(=O)C1=C(C)NC(SCC(=O)c2ccc(Cl)c(Cl)c2)=C(C#N)C1c1ccco1 (stereo not given)	Sfp inh 3.5µM, ELG1 DNA repair inconclusive
S=C(Nc1ccc2cn[nH]c2c1)Nc1ccccc1Cl	FBPA coupling cs -47, ELG1 DNA repair inconclusive
CC(=O)c1ccc(NC(=S)N2CCN(CCO)CC2)cc1	none
Cc1cccc(C)c1NC(=O)CSc1nnc(-c2ccco2)c(-c2ccco2)n1	Sfp inh 11µM
Cc1cc(C)cc(Nc2nc(-c3ccc(S(=O)(=O)N4CCCC4)cc3)cs2)c1	ELG1 DNA repair 23µM
NC(=O)c1cc(Cc2ccccc2)sc1NC(=O)c1ccco1	ELG1 DNA repair inconclusive
COc1cccc(-n2c(SCC(=O)Nc3nccs3)nnc2-c2ccoc2C)c1	ELG1 DNA repair inconclusive
COc1ccc(OC)c(-c2c3cc(O)c(=O)cc-3oc3cc(O)c(O)cc23)c1	FBPA coupling cs -53, Sfp inh 11µM, ELG1 DNA repair inconclusive
CCOc1ccccc1Nc1nnc(SCc2nnc(-c3cc(OC)c(OC)c(OC)c3)o2)s1	ELG1 DNA repair 5.8µM
Cc1cc(-c2csc(N)n2)c(C)n1C	Sfp inh 20µM
O=C(NCC1CCCO1)c1ccccc1NS(=O)(=O)c1ccc(Br)s1 (stereo not given)	none (no result: FBPA coupling cs, Sfp inh, ELG1 DNA repair)

Compound activity deposited in PubChem by National Center for Advancing Translational Sciences (NCATS).
